Compound activity: PubChem BioAssay, National Center for Advancing Translational Sciences (NCATS)
HttQ103 aggreg – inhibitors of mutant huntingtin aggregate formation in PC12 cells; PC12 HttQ103-GFP aggregates, Acumen cytometry, 40 h; Potency, µM (top dose mostly 46.1 µM), without a hit: at the top dose activity change, negative = inhibition, actives largely listed as inhibitors; actives 1.1% (n = 220,000); also: % is scaled to controls: 0 for no effect and ±100 for the full control effect; nearly all actives have a fitted effect of over 60% in size
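Inducible Q103 Huntingtin exon 1–GFP PC12 line, 1500 cells/well in phenol red free DMEM with 5% equine and 5% calf serum. Tebufenozide 100 nM induced expression; compounds titrated; aggregates quantified by cytometry.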
PINK1 modulator – PINK1 expression modulation; AID 624263; actives 0.2% (n = 410,000); Potency, µM (series often up to 76.6 µM), for inactives: at the highest dose activation (PINK1 increase), actives largely listed as activators; PINK1 immunofluorescence, high-content cytometry, 24 h; active = well fitted activation curve with a large enough effect; inconclusive = small, poorly fitted or top-dose-only effect; cell line not stated here; also: % of control where 0% means no effect; nearly all actives have a fitted effect of over 65% in size
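PINK1 protein level read as immunofluorescence by microplate cytometer in a fixed, stained stable cell line after 24 h exposure to five compound concentrations, with CCCP as control.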
HTT ATP protect – protects HTT-Q103 PC12 cells, measured by ATP. PC12 HTT-Q103 induced, cytoprotection, ATP luminescence, 40 h. Potency, µM (doses to about 56.4 µM), for the others: cytoprotection (ATP increase), most hits filed as activators. actives 0.14% (n = 230,000). AID 1471; also: % of control where 0% means no effect; nearly all actives have a fitted effect of over 45% in size
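Cells were plated at 1500 per well in phenol red-free DMEM with 5% equine and 5% calf serum. Tebufenozide (100 nM final) and compounds were added, then ATPlite reagent, and luminescence was read.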
Epigenetic derep – epigenetic control regulation, reporter derepression; actives 0.2% (n = 280,000); AID 1865; murine LDR cells, GFP reporter derepression, 30 h; Potency, µM (highest dose often 53.9 µM), without a hit: top-dose GFP activation, actives largely listed as activators; also: % of control where 0% means no effect; nearly all actives have a fitted effect of over 60% in size
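Murine LDR cells carrying a silenced, genomically integrated CMV-driven GFP reporter were exposed to compound for 30 hours at 37 C. After PBS washes, GFP-positive cells (20–120 um objects) were counted by laser-scanning microplate cytometry.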
The depositor's hits bear a star; ? = inconclusive; . = not tested or not shown; [ ] = dose if it differs, or a comment. This is one part of a sample in which hits are shown more often than they occur. Unless noted, calls follow the shape of the dose curve; as a rule, active = well fitted curve in the direction sought with a large enough effect; inconclusive = small, poorly fitted or top-dose-only effect, or another doubt; inactive = no such curve, though single readings can be large; an effect the other way counts as inactive or inconclusive. Potency is read from the fitted curve at half-maximal effect.

SMILES	HttQ103 aggreg	PINK1 modulator	HTT ATP protect	Epigenetic derep
CN(C)c1ccc(C=c2c3cc(O)ccc3n3c2cc(-c2ccccc2)[n+]3C)cc1	.	-2%	.	.
CN(C)c1ccc(-c2ccc3ncnc(-n4ccnc4)c3c2)cc1	.	-1%	3.2µM*	.
CCN(CC)c1ccc(/C=C(/C#N)c2nc3ccccc3[nH]2)c(OC(C)C)c1	?	4%	-110%	13µM*
Cc1nc2c(-c3ccc(F)cc3)c(C)[nH]n2c(=O)c1Cl	.	0%	.	.
Cc1ccc2[nH]c3c(=O)[nH]ncc3c2c1	.	1%	.	.
CCCn1c(NC(=O)c2ccc([N+](=O)[O-])o2)nc2ccccc21	.	1%	.	.
O=[N+]([O-])c1ccc(/C=C/C2=NN(c3ccccc3)C(c3ccco3)C2)cc1 (centres undefined)	?	?	.	0.79µM*
O=C(Nc1ccccc1)N1CCC(c2nc(-c3ccc(S(=O)(=O)N4CCOCC4)cc3)no2)CC1	-23%	13µM*	-52%	6%
Cc1ccc2oc(C(=O)N(Cc3cccc(F)c3)C3CCS(=O)(=O)C3)c(C)c2c1 (centres undefined)	.	-1%	.	1%
CCN1/C(=C/C=C/c2sc3ccccc3[n+]2CC)Sc2ccccc21	2µM*	?	-97%	.
CCCn1c(NC(=O)c2cccc(C)c2C)nc2ccccc21	6.3µM*	14%	-57%	1%
CC(C)C(=O)NC(c1ccco1)c1ccc2cccnc2c1O (centres undefined)	4µM*	0%	-102%	3.5µM*
CC(C)CCNC(=O)[C@@H](c1ccccc1)N1Cc2ccccc2C1=O	.	0%	.	-1%
Cc1cccc(C)c1NC(=O)C(NC=O)c1ccc(Cl)cc1 (centres undefined)	-18%	-3%	-3%[10 µM]	-11%
Cc1oc(-c2ccc(Cl)cc2)nc1CN1CCCC(C(=O)NC2CC2)C1 (centres undefined)	.	0%	.	.
O=S(=O)(c1ccc(-n2cnnn2)cc1)N1CCN(c2cccc(Cl)c2)CC1	.	0%	.	0%
COc1ccc(CNc2ncncc2-c2ccccc2CN(C)C)c(OC)c1	.	0%	15%	0%
O=C(CSc1c2c(nc3cc(Cl)ccc13)CCCC2)NCc1ccco1	.	-1%	13µM*	12%
COc1ccc(-n2c(-c3ccccc3)c[n+]3c2CCC3)cc1	2%[9.22 µM]	3%	4%[10 µM]	1%
CCCC(=O)C1=C(O)C(C(=O)OC)C(C)(C)CC1=Nc1ccccc1 (centres undefined)	-12%	-2%	-2%	1%
CCc1ccc(NC(=O)Nc2ccc3c(c2)N(C)C(=O)CS3)cc1	?	18µM*	10%	-4%
c1cncc(C(c2nnnn2C2CCCC2)N2CCN(Cc3ccc4c(c3)OCO4)CC2)c1 (centres undefined)	10%	-1%[38.3 µM]	-24%	4%
Cn1c(=O)c2cc(S(=O)(=O)N3CCOCC3)ccc2n(C)c1=O	-17%	5%[38.3 µM]	16µM*	-1%
COc1ccc(CC(NC(C)=O)C(=O)NC2CCN(S(=O)(=O)c3ccc(NC(C)=O)cc3)CC2)cc1OC (centres undefined)	-7%[9.22 µM]	-2%	0%[10 µM]	1%
CCN(CC)CCCC(C)Nc1c2ccc(Cl)cc2nc2ccc(OC)cc12 (centres undefined)	.	0%	-337%	3.2µM*
SMILES	HttQ103 aggreg	PINK1 modulator	HTT ATP protect	Epigenetic derep
CCCCCCCCCCCCCCCCOC[C@@H](COCC(F)(F)F)OP(=O)(O)OCO	.	.	8%[1.9 µM]	.
O=C(CNC(=O)c1cc(Cl)cc([N+](=O)[O-])c1)NC1CC1	.	-2%	.	.
O=C(Cn1cnc2c(cnn2-c2ccc(Cl)cc2)c1=O)NCC1CCCO1 (centres undefined)	-20%	2%	1%	-1%
COC(=O)Cc1sc(-c2ccccn2)nc1-c1ccccc1	-5%	0%	1µM*	-2%
O=C(CCCCCN1C(=O)c2ccccc2C1=O)NC1CCCC1	0%	0%	15%	6%
C=CCn1c(NC(C)c2cc(Cl)ccc2O)nc2ccccc21 (centres undefined)	11µM*	24%	-3%	2%
CCOC(=O)Cn1nc(C)n(-c2ccccc2)c1=O	6%	-1%	4%	0%
CCC(=O)NC(c1ccc(C)cc1)c1cc(Cl)c2cccnc2c1O (centres undefined)	.	2%	.	.
CCOC(=O)c1nnc(-c2ccc(C)cc2)nc1Oc1ccccc1Cl	22µM*	-1%	.	?
COc1ccc(NS(=O)(=O)c2ccc(NS(C)(=O)=O)cc2)cc1	-30%	-4%[38.3 µM]	2%	-2%
CC(C)(C)OC(=O)NCCc1nnc(S(=O)(=O)Cc2ccc(Cl)cc2Cl)o1	20µM*	-3%	10%[0.074 µM]	1%
Cn1c(/C=C/c2ccc([N+](=O)[O-])o2)nc2ccccc2c1=O	10µM*	7%	-110%	?
Cc1ccc(C(=O)N/N=C\c2cccn2C)cn1	6%	-1%	6%	0%
Cc1nc2ncnn2c(N2CCCC(C(=O)Nc3ccc4c(c3)CCC4)C2)c1C (centres undefined)	10µM*	13%[38.3 µM]	-2%[10 µM]	-4%
CCOC(=O)c1nn(-c2ccc(Cl)cc2Cl)c(=N)c(C#N)c1C	-31%[9.22 µM]	.	-11%[10 µM]	11µM*
COc1ccccc1C1=NNC(=Nc2cccc(S(=O)(=O)N(C)C)c2)SC1	11µM*	?	?	-3%
COc1ccc(-c2csc(=Nc3c(C)n(C)n(-c4ccccc4)c3=O)n2C(C)(C)C)cc1	16%	-3%[38.3 µM]	12%	-2%
COc1ccc(-c2cccc(C3CC=CC4C3C(=O)N(Cc3ccccc3)C4c3cc(C)ccc3F)c2)cc1 (centres undefined)	-36%[9.22 µM]	.	-49%[10 µM]	0%
Cc1ccc2cc3cc(C(=O)N(CC(=O)NC4CCCC4)c4cccc(C)c4C)sc3nc2c1	-3%	2%[38.3 µM]	3.2µM*	-1%
CCOC(=O)N1CCC(NC(=O)C2CCCN(Cc3nc(-c4cccc(Cl)c4)oc3C)C2)CC1 (centres undefined)	7.9µM*	-1%	-20%	0%
CC(C)NC(=O)Nc1ccc(Br)cc1Cl	-15%[9.22 µM]	2%	-2%[10 µM]	0%
Cc1cc(OCC(O)CN2CCCC2)ccc1C(C)C (centres undefined)	.	-1%	.	.
CC(/C=C1\SC(=S)N(CCC(=O)Nc2nc(C)cs2)C1=O)=C\c1ccccc1	18%[9.22 µM]	40µM*	8%[10 µM]	1%
COc1ccc(/C=N/NC(=O)C[n+]2ccccc2)c(OC)c1	0%	3%	-35%	-1%
CCc1ccc(NC(=O)c2sc3nc(C)c(C(=O)Nc4ccc(C)cc4C)c(-c4ccco4)c3c2N)cc1	.	14%	.	18µM*
SMILES	HttQ103 aggreg	PINK1 modulator	HTT ATP protect	Epigenetic derep
O=C(C(Sc1ccccc1)c1ccccc1)N1CCN(c2ccccc2F)CC1 (centres undefined)	10µM*	0%	-58%	-2%
Cc1ccc2nc(CC(O)(c3ccccc3)c3ccccc3)ccc2c1	.	7%	.	.
CCN(C(=S)NC(=O)Cc1ccc(OC)cc1)c1ccccc1	.	0%	.	.
Clc1ccc2nc(-c3cccc(SC4CCCCC4)c3)c(NCc3ccccc3)n2c1	.	13%	.	.
CCCCC(=O)Nc1sc2c(c1C(=O)OCC)CCC(C=O)=C2Cl	?	.	-101%	11µM*
C=CCOc1cccc(/C=C2\C(=O)N(Cc3ccc(C)cc3)C(C)=C2C(=O)OC)c1	?	3%	43%[10 µM]	1%
